Compound activity from PubChem.
The entries come from a sample that favours hits as a whole.
Shiga inhibitor: Shiga toxin inhibition; Vero cells, Shiga toxin protein synthesis inhibition reporter; inhibition, % at 38.7 µM; 9.2% of 290,000 active; AID 2315; in the data active = inhibition mostly above about 28%, no sharp cut-off; inactive = mostly below about 43%; note: 0% is about no effect
LmPK inh: blocks Leishmania mexicana pyruvate kinase activity | Q27686 | purified LmPK, Kinase-Glo ATP luminescence, 1 h | Potency, µM (titrated, usually from 57.5 µM), for the others: at the top dose activity change, negative = inhibition, actives largely listed as inhibitors | 0.37% of 290,000 active; note: potency is the fitted concentration of half-maximal effect; % is set by controls: 0 for no effect and ±100 for the full control effect
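Kinase-Glo luminescence read after 1 h RT reaction of 0.1 nM LmPK with 0.5 mM PEP and 0.1 mM ADP. Activity scaled between uninhibited and enzyme-free controls.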
FBPA Giardia inh: inhibitors of Giardia lamblia fructose-1,6-bisphosphate aldolase; A8B2U2; 0.71% of 290,000 active; Potency, µM (highest dose often 59.6 µM), for inactives: top-dose activity, negative = inhibition, actives largely listed as inhibitors; purified Giardia FBPA; note: potency is the fitted concentration of half-maximal effect; % is set by controls: 0 for no effect and ±100 for the full control effect; nearly all actives have a fitted effect of over 55% in size
Target sequence (A8B2U2 whole entry, looked up): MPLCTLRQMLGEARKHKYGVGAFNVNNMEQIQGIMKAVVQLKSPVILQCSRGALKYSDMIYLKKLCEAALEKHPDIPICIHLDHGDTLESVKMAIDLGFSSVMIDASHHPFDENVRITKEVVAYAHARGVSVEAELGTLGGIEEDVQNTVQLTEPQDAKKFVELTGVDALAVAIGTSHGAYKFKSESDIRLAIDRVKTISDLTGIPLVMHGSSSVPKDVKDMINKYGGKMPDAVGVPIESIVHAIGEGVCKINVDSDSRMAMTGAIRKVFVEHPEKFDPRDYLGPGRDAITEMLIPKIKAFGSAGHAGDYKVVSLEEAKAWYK
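Giardia FBPA (40 nM reagent) was preincubated 10 min at RT with compound (up to 57.5 uM final), then substrate plus GAPDH/TPI/NAD/arsenate coupling system with diaphorase/resazurin was added; resorufin fluorescence (525/598 nm) was read after 20 min.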
Tb PYK inh: blocks Trypanosoma brucei pyruvate kinase; Potency, µM (titrated, usually from 76.8 µM), for the others: at the top dose activity, negative = inhibition, actives largely listed as inhibitors; Q57TT1; AID 624173; TbPYK enzyme, Kinase-Glo Plus ATP luminescence, 45 min; 0.12% of 410,000 active; note: potency is the fitted concentration of half-maximal effect; % is set by controls: 0 for no effect and ±100 for the full control effect; nearly all actives have a fitted effect of over 50% in size
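In this concentration-response screen, enzyme-free wells defined baseline while DMSO plates tracked drift. Each reaction combined TbPYK, substrate, compound and 130 uM ADP for 45 min at room temperature. Kinase-Glo Plus luminescence gave the signal.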
Cycloheximide cs: counter-screen hit for Shiga toxin inhibitors, cycloheximide. 12% of 300,000 active. AID 2314. max response, %. cell reporter, cycloheximide protein synthesis inhibition counterscreen; in the data active = max response mostly above about 13%, no sharp cut-off; inactive = mostly below about 14%; note: read at 38.3 µM for the half of the compounds with a filed dose; 0% is about no effect
RE007 growth inh: less growth of the S. pombe RE007 Vpr strain; S. pombe RE007 Vpr strain, BacTiter-Glo ATP luminescence, 24 h; Potency, µM (titrated, usually from 92.2 µM), without a hit: at the top dose activity change, negative = less growth, actives largely listed as inhibitors; 0.21% of 360,000 active; AID 651644; active = well fitted falling curve with a large enough effect; inconclusive = small, poorly fitted or top-dose-only effect; inactive = no such curve, though single readings can be large or run the other way; note: potency is the fitted concentration of half-maximal effect; % is set by controls: 0 for no effect and ±100 for the full control effect; nearly all actives have a fitted effect of over 50% in size
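Fission yeast strain RE007, carrying one chromosomally integrated HIV-1 vpr copy, was seeded at OD 0.01 in PMG+AL medium with 23 nL pinned compound. After 24 h at 30 °C and 99% humidity, viability was read by BacTiter-Glo luminescence.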
* = called active by the depositor; ? = inconclusive; / = no result shown. Unless noted, calls come from the whole dose curve; as a rule, active = well fitted curve in the direction sought with a large enough effect; inconclusive = small, poorly fitted or top-dose-only effect, or another doubt; inactive = no such curve, though single readings can be large; an effect the other way counts as inactive or inconclusive.

SMILES	Shiga inhibitor	LmPK inh	FBPA Giardia inh	Tb PYK inh	Cycloheximide cs	RE007 growth inh
CCOC(=O)c1cccc(NC(=O)c2cnc3sc(N4CCOCC4)nn3c2=O)c1	/	/	/	4.6%	/	/
O=C1NC(c2ccccc2Cl)=N/C1=C/c1ccco1	61.1*	?	-18.2%	-20.8%	38.2*	?
COc1ccc2cc(/C=C/C(=O)N3CCN(CC(=O)N4CCCCCC4)CC3)ccc2c1	44.1*	-6.2%	3.4%	-1.9%	36.9*	-2.2%
O=C(Nc1cccc(Cl)c1Cl)c1ccc2c(c1)N(Cc1cccc(Cl)c1)C(=O)c1ccccc1S2=O (configuration not stated)	/	/	/	1.3%	/	/
CCCc1cc(C(=O)NNC(=S)NCC2CCCO2)cs1 (configuration not stated)	6.3	-0.1%	0.1%	-5.3%	13.6*	-2.5%
Cc1ccc(CNC(=O)C2CCC(=O)N(Cc3ccccc3F)C2)s1 (configuration not stated)	15.3	3.9%	1.5%	0.0%	31.5*	2.3%
COc1cccc(-c2cc(C(=O)NCC3CCCO3)on2)c1 (configuration not stated)	48.0*	-6.8%	/	2.8%	35.5*	-11.4%
COc1ccc2cc(-c3ccccc3)c(=O)oc2c1	52.2*	-12.2%	7.6%	6.3%	31.8*	-13.9%
O=C(c1cc(COc2ccc(F)cc2Cl)on1)N1CCc2sccc2C1	43.1*	-2.7%	/	-3.7%	26.4*	3.8%
COCCCNC(=O)c1ccc2nc(Cc3ccc(OC)cc3)oc2c1	111.0	4.6%	7.1%	1.8%	31.9*	-8.8%
CC(=O)N=Cc1c(C)c(C#N)c(=O)n(C)c1O	-6.3	0.6%	8.89µM*	0.6%	1.6	-2.8%
COc1ccc(/C(C)=N/NC(=O)CNC(=O)c2cccnc2)cc1	15.2	-2.7%	-0.4%	1.5%	-1.0	0.8%
CC(C)c1cc(C(=O)Nc2cc(Br)ccc2O)no1	119.7*	0.5%	-4.1%	-3.8%	35.8*	5.9%
COc1cccc(C(=O)Oc2c(Sc3ccc(C)cc3)c(C)nn2C(C)(C)C)c1OC	/	/	/	3.5%	/	/
COc1ccc(NC(=O)CCn2nc(-c3ccccc3OC)c3c(C)cc(C)nc32)cc1	/	/	/	-4.3%	/	/
COC(=O)c1ccc(-c2ccc(F)cc2)nc1C	72.7*	-12.6%	-0.4%	-8.9%	112.3*	-26.8%
CSc1ccccc1NC(=O)c1cc(-c2ccco2)on1	55.1*	-1.5%	-4.7%	-4.8%	18.0*	-4.0%
CCc1cccc(CC)c1NC(=O)c1cccc(S(=O)(=O)N2CCN(C)CC2)c1	-16.4	-12.0%	/	-4.4%	-1.6	1.6%
[O-]/[N+](=C\C=C\c1ccccc1)c1ccccc1	133.3*	?	0.5%	-4.8%	50.5*	-17.9%
CCN(CC)CCC(c1cc(OC)c(OC)c(OC)c1)c1c(OC)cc(OC)c2c1OC(=O)CC2c1ccc(N(C)C)cc1 (configuration not stated)	-12.4	/	0.5%	/	-1.3	/
Cc1ccc(OCCSc2nc3ccc(NC(=O)c4ccco4)cc3s2)cc1	/	/	/	2.2%	/	/
COc1cccc(-c2noc(C3CCCN(C(=O)c4ccc(F)cc4F)C3)n2)c1 (configuration not stated)	30.9	-1.2%	-5.2%	2.5%	1.2	-0.2%
CCOCCCNC(=O)C1CCN(Cc2ccc(OCc3ccccc3)c(OC)c2)CC1	95.2	1.6%	?	12.0%	17.9*	6.8%
Cc1c(/C=N/Nc2ccc(F)cc2)c(O)n(C)c(=O)c1C#N	-5.8	16.6%	?	-1.3%	2.0	-5.5%
O=C(NCC1CCCO1)c1c[nH]c2ccc(S(=O)(=O)Nc3ccc(F)cc3F)cc2c1=O (configuration not stated)	/	/	/	3.7%	/	/
SMILES	Shiga inhibitor	LmPK inh	FBPA Giardia inh	Tb PYK inh	Cycloheximide cs	RE007 growth inh
CC(=O)N1CCN(S(=O)(=O)c2ccc3c(c2)CCC(=O)N3)CC1	/	/	/	-11.0%	/	-6.2%
O=c1c(-c2ccc(Br)cc2)coc2c(CN3CCOCC3)c(O)ccc12	35.2*	2.1%	-0.9%	4.2%	22.4*	7.1%
Cc1cc(NC(=O)Nc2cccc(Cl)c2)no1	/	/	/	-0.8%	/	6.7%
Cc1ccc(Cl)cc1-n1c(=O)c2sc3ccccc3c2n(CC(=O)NC2CCCCC2)c1=O	/	/	/	-4.0%	/	/
O=C(NC(=S)NNC(=O)c1ccccc1O)c1ccco1	-4.2	-5.7%	?	?	21.4*	-14.1%
C/C(=N\NC(=O)c1cc(O)cc(O)c1)c1ccc(NC(=O)Cc2ccccc2)cc1	70.2*	22.6%	/	-1.5%	21.7*	12.1%
COc1ccc(CC(=O)Nc2ccc(-c3cn4ccccc4n3)cc2)cc1OC	-3.4	4.2%	1.6%	-3.4%	7.5	-15.8%
C/C(CC(=O)Nc1ccc2c(c1)OCO2)=N\NC(=O)c1ccccc1N	100.5*	0.0%	4.8%	-1.3%	59.2*	9.3%
CC(=O)Nc1ccc(-c2nnc3n(Cc4ccc(C)cc4)c(=O)c4ccccc4n23)cc1	/	/	/	1.4%	/	/
COc1ccccc1NC1=C(N2CCCCC2)C(=O)c2ccccc2C1=O	37.7	-7.9%	?	-5.6%	23.2*	?
Cc1[nH]n(-c2ccc([N+](=O)[O-])cc2)c(=O)c1C=NCCN1CCN(C(=O)c2ccc(F)cc2)CC1	-15.1	-20.9%	3.3%	2.7%	-3.4	-10.8%
O=C(COc1ccccc1F)OCC(=O)N1CCc2ccccc21	/	/	/	5.1%	/	-7.4%
O=[N+]([O-])c1cccnc1Oc1ccc(C2SCCS2)cc1	72.6*	4.2%	0.6%	-8.6%	57.6*	3.4%
Cc1cccc(CSc2ccc(-c3ccco3)nn2)c1	19.5	-7.1%	-2.7%	-6.6%	16.6*	-21.0%
O=C(Nc1ccccc1O)c1csc2c1CCCC2	98.3*	-3.2%	-12.6%	1.4%	35.1*	?
CC1(C)CC(=O)c2cc(N=C/C(C(=O)c3ccccc3)=C(\O)c3ccccc3)c(=O)oc2C1	185.1*	3.4%	-14.3%	-20.7%	43.2*	-11.9%
CCCc1ccc(C(C)NC(=O)c2cnccn2)cc1 (configuration not stated)	0.5	1.1%	-0.6%	-1.9%	-2.2	2.6%
CCOC(=O)c1cccc(NC(=O)CCc2ccccc2)c1	55.1	-3.7%	-2.3%	-0.1%	16.0*	4.5%
CC1=C(C(=O)N2CCOCC2)C(c2c(F)cccc2F)NC(=O)N1 (configuration not stated)	-11.5	-1.8%	-0.2%	1.2%	-2.5	16.2%
c1ccc2cc(OCCOCCOc3ccc4ccccc4c3)ccc2c1	-4.5	6.6%	1.3%	1.0%	2.0	8.9%
O=C(Nc1nc2ccccc2s1)c1c(F)cccc1Cl	90.6*	-1.3%	-15.3%	4.6%	37.6*	-23.3%
O=C1N/C(=C/c2ccc(N3CCCC3)cc2)C(=O)N1c1ccccc1	48.9*	-2.0%	-2.5%	-11.1%	16.6*	-5.8%
c1ccc(-c2nc(-c3ccncc3)no2)cc1	148.1*	14.1µM*	-12.6%	-13.6%	69.6*	-18.9%
COC(=O)c1cccnc1-n1c(=O)c2cccnc2n(CC(=O)Nc2cccc(C)c2)c1=O	/	/	/	2.6%	/	/
CCCC(c1nnnn1CCOC)N1CCN(c2nc3ccccc3s2)CC1 (configuration not stated)	14.1	-6.6%	2.6%	-21.3%	3.8	4.8%
